# The whole screen tested about 340,000 compounds, of which about 5,100 (1.5%) were called active. The sample holds actives, similar compounds and a random draw of the others, so the mix is not that of the screen. Unmarked numbers belong to inactive results.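 Rule for the calls: active = mean Tm shift, scaled 0 neutral to 100 positive control, at about 1.3% or above, every replicate too (limit read from the data); inconclusive = no clear call, values can overlap the other calls; inactive = the rest.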
# Target: Fibroblast growth factor 22 (Homo sapiens) (UniProt Q9HCT0)
# Sequence (Q9HCT0 whole entry, looked up): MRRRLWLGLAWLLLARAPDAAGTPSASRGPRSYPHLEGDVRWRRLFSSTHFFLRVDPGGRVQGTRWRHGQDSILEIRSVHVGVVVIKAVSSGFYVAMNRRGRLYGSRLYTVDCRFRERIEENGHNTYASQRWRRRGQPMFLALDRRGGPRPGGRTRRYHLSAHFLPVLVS
# Test: FGF22 ligand-induced thermal stabilization – biophysical, thermal shift, single point, FGF22 synaptogenesis inhibitor project, primary screen (AID 651658)
# Settings: recombinant FGF22 thermal shift, SYPRO orange fluorescence; at 9.99 µM; hits give high values; percent of sucrose octasulfate shift, DMSO zero
row,SMILES,"activity (Tm shift, normalised)"
1,O=C(c1ccncc1)c1ccc([N+](=O)[O-])cc1,43.1% (active)
2,COc1ccc(NC(=O)Nc2ccc3c(c2)C(=O)N([C@H](C)CO)C[C@@H](C)[C@H](CN(C)CC2CCCCC2)OCCCC[C@@H](C)O3)cc1,-0.629%
3,O=C(Nn1cnnc1)c1ccc([N+](=O)[O-])cc1,42.7%
4,O=C1C=CCCN1C(=O)/C=C/c1ccc(F)cc1,1.39% (active)
5,C[C@@H](O)C#Cc1ccc([C@H]2[C@H](CO)N3CCCCN(C(=O)c4ccc(F)cc4)C[C@@H]23)cc1,0.261%
6,CN(C(=O)c1cc2c(=O)n3ccccc3nc2s1)C1CCCCC1,-0.192%
7,Cc1cc([N+](=O)[O-])nn1CC(=O)Nc1ccc(Cc2ccncc2)cc1,43.3% (active)
8,C[C@@H]1CN([C@@H](C)CO)C(=O)c2cc(NC(=O)Cc3ccccc3)ccc2O[C@H]1CN(C)CC1CC1,0.206%
9,CN(C)CC(=O)N1[C@H](CO)[C@@H](c2ccc(-c3cccc(C(=O)N(C)C)c3)cc2)[C@@H]1C#N,0.074%
10,COc1ccc(-c2ccc([C@H]3[C@H]4CN(C(=O)c5ccc6c(c5)OCO6)CCCCN4[C@H]3CO)cc2)cc1,1.83% (active)
11,C[C@H](CO)N1C[C@H](C)[C@H](CN(C)C(=O)NC2CCCCC2)Oc2c(NC(=O)C3CC3)cccc2C1=O,-0.273%
12,C[C@H](CO)N1C[C@H](C)[C@@H](CN(C)Cc2ccc(C(=O)O)cc2)Oc2ccc(NC(=O)Cn3cnnn3)cc2CC1=O,-0.125%
13,Cc1ccc(NC(=O)Nc2cccnc2)cc1,1.35% (active)
14,CCCN1C[C@@H](C)[C@@H](OC)CN(C)C(=O)c2ccc(NC(=O)Nc3cccc(F)c3)cc2OC[C@@H]1C,-0.405%
15,O=C(C[C@@H]1C[C@H]2c3cc(NC(=O)NC4CCCC4)ccc3O[C@H]2[C@@H](CO)O1)NC1CCCCC1,-0.272%
16,Cn1nc(C(F)(F)F)c(-c2ccc(F)cc2)c1NC(=O)CSCC(=O)O,-0.085%
17,COC(=O)c1ccc(CN2CCN(CCCc3ccccc3)C(CCO)C2)cc1 (configuration not stated),43.7% (active)
18,COc1ccc(/C(C)=N/NC(=O)c2ccc3nc[nH]c3c2)cc1,0.005%
19,COc1cccc(S(=O)(=O)N2CC3(CCN(C)CC3)c3c(n(C)c4cc(OC)ccc34)[C@H]2CO)c1,0.01%

row,SMILES,"activity (Tm shift, normalised)"
1,C[C@H]1CN([C@@H](C)CO)C(=O)c2cc(-c3cccnc3)cnc2O[C@@H]1CN(C)C(=O)C1CC1,0.138%
2,CC(=O)N(C)C[C@@H]1Oc2ncc(C#Cc3ccccn3)cc2C(=O)N([C@@H](C)CO)C[C@@H]1C,0.165%
3,C[C@@H]1CCCCO[C@@H](CN(C)Cc2ccccc2)[C@H](C)CN([C@H](C)CO)C(=O)c2cc(NC(=O)Nc3cccc4ccccc34)ccc2O1,-0.579%
4,NC(c1ccccc1)c1csc(NC(=O)Nc2cccc(C(F)(F)F)c2)n1 (configuration not stated),-0.154%
5,CC1(Cc2cccc(C#N)c2)C(=O)Nc2ccc(-c3cccc(C(F)(F)F)c3)cc21 (configuration not stated),0.505%
6,COc1ccc2c3c([nH]c2c1)[C@H](CO)N(Cc1ccccc1)CC31CCN(C(=O)c2ccccn2)CC1,-0.204%
7,Cc1nc2sc3c(c2c(=O)n1NC(=O)CCl)CCCC3,0.109%
8,CCC(=O)N1CCCCN2[C@H](CO)[C@@H](c3ccc(-c4cccnc4)cc3)[C@H]2C1,0.191%
9,CNC(=O)C[C@@H]1CC[C@@H]2[C@@H](COc3ccc(NC(=O)c4ccc5c(c4)OCO5)cc3C(=O)N2C)O1,-0.015%
10,CO[C@@H]1CN(C)C(=O)c2ccc(NC(=O)C3CCC3)cc2OC[C@H](C)NC[C@H]1C,-0.059%
11,C/C=C/c1ccc2c(c1)O[C@H](CN(C)C(=O)Cc1ccccn1)[C@H](C)CN([C@H](C)CO)S2(=O)=O,-0.272%
12,Cc1ccc(S(=O)(=O)NC2CCCCCC2)cc1,43% (active)
13,Cc1ccc(C2=Nc3c(ccc4ccccc34)C(c3ccncc3)=NN2)cc1,44% (active)
14,Cc1noc(C)c1S(=O)(=O)Nc1ccc2c(c1)C(=O)N([C@@H](C)CO)C[C@@H](C)[C@H](CN(C)C(=O)NC(C)C)OCCCC[C@@H](C)O2,-0.227%
15,COc1cc(C(=O)N2CCN(C/C=C/c3ccccc3)CC2)cc(OC)c1C,0.444%
16,C[C@H]1CN([C@@H](C)CO)C(=O)Cc2cc(N(C)C)ccc2O[C@@H]1CN(C)S(=O)(=O)c1ccc(F)cc1,-0.149%
17,C[C@@H]1CN([C@H](C)CO)S(=O)(=O)c2ccc(C#CC3(O)CCCC3)cc2O[C@@H]1CN(C)C(=O)c1cccnc1,-0.011%
18,Cc1ccc(NC(=O)CN(C)CC(=O)Nc2cccc(F)c2)cc1[N+](=O)[O-],43.3% (active)
19,COc1ccc(COCC(O)CN2CCC(C(N)=O)CC2)cc1 (configuration not stated),-0.009%
